Records with an inconclusive call do not appear. Calls of active or inactive are those of the source. Unless noted, calls come from the whole dose curve; as a rule, active = well fitted curve in the direction sought with a large enough effect in the repeat runs; inconclusive = weak or mixed curves; inactive = no such curve, though single readings can be large; an effect the other way counts as inactive or inconclusive.
Assays:
[1] = qHTS assay to identify small molecule agonists of the RXR signaling pathway - cell viability counter screen (AID 1159529);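 note: HEK 293T cells carrying an RXR-alpha UAS beta-lactamase reporter; series mostly up to about 77 µM; nearly all actives have a fitted effect of over 50% in size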
Procedure, shortened: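 Steps: seed RXR-alpha-UAS-bla HEK 293T cells in assay medium containing 2% charcoal-stripped FBS; incubate 5 hr; add compounds in DMSO; incubate 16 hr at 37 C; after the bla read, add CellTiter-Glo and read luminescence at 30 min.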

[2] = qHTS assay to identify small molecule antagonists of the retinoid acid receptor (RAR) signaling pathway - cell viability counter screen (AID 1159551); note: nearly all actives have a fitted effect of over 35% in size
Procedure, shortened: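 Retinol-stimulated (1 uM final) C3RL4 cells, compound 6 h, 37 C; readout CellTiter-Glo luminescence (ATP) after 30 min RT incubation.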

[3] = qHTS assay to identify small molecule antagonists of the retinoic acid receptor (RAR) signaling pathway (AID 1159552; note: nearly all actives have a fitted effect of over 50% in size)
Procedure, shortened: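 Retinol at 1 uM final stimulated RARE-luciferase expression in C3RL4 cells exposed to test compounds for 6 hr at 37 C. Reduced luminescence, read 30 min after detection reagent, indicated pathway antagonism.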

[4] = qHTS assay to identify small molecule agonists of the retinoic acid receptor (RAR) signaling pathway (AID 1159553); note: potency is the fitted concentration of half-maximal effect
Procedure, shortened: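 Reporter readout comes from luciferase under RARE control in C3RL4 cells; compound exposure lasts 6 hr at 37 C in 5% CO2, and luminescence is recorded following a 30 min room-temperature incubation with reagent.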

[5] = qHTS assay to identify small molecule antagonists of the estrogen related receptor (ERR) signaling pathway from Tox21 library - cell viability counter screen (AID 1224834); note: nearly all actives have a fitted effect of over 30% in size
Procedure, shortened: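 After 17.5 h of compound exposure at 37 C, ERR cells are incubated with CellTiter-Fluor for 30 min and fluorescence intensity serves as the viability measure.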

[6] = molecular target: Luciferin 4-monooxygenase (Photinus pyralis) (UniProt P08659); test: qHTS assay to identify small molecule inhibitors of firefly luciferase (AID 1224835); note: nearly all actives have a fitted effect of over 25% in size; note: potency is the fitted concentration of half-maximal effect; for activity change, negative = inhibition: series mostly up to about 120 µM
Procedure, shortened: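 Biochemical qHTS: compounds run as interplate titrations against purified firefly enzyme, with D-luciferin and ATP each at its KM concentration. Light output recorded by CCD imaging.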

[7] = qHTS assay to identify small molecule agonists of the constitutive androstane receptor (CAR) signaling pathway - cell viability counter screen (AID 1224836); note: series mostly up to about 92 µM; nearly all actives have a fitted effect of over 45% in size
Procedure, shortened: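 Cells were seeded and incubated 4 hrs. Compounds were added across 15 concentrations together with PK11195 at 0.75 uM final. Plates were incubated 23 hrs at 37 C. CellTiter-Fluor was added and fluorescence measured.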

[8] = qHTS assay to identify small molecule antagonists of the constitutive androstane receptor (CAR) signaling pathway - cell viability counter screen (AID 1224837); note: series mostly up to about 92 µM; nearly all actives have a fitted effect of over 45% in size
Procedure, shortened: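 Counter screen run in HepG2-CYP2B6-hCAR cells: 4 hr settle, compound titration (15 concentrations) with 50 nM CITCO, 23 hr at 37 C/5% CO2, CellTiter-Fluor fluorescence.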

[9] = qHTS assay to identify small molecule antagonists of the estrogen related receptor signaling pathway with the pleiotropic PPARgamma coactivator (PGC) from Tox21 10K library - cell viability counter screen (AID 1224840; active = well fitted cell-killing curve with a large enough effect in the repeat runs, not every such curve was filed as active; note: nearly all actives have a fitted effect of over 40% in size)
Procedure, shortened: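 Following seeding of 2,000 PGC/ERR cells/well and 6 hours' incubation, test compounds were delivered in DMSO. The plates then sat 17.5 hours at 37 C before a fluorogenic live-cell protease reagent (CellTiter-Fluor) was read after 30 min.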

[10] = molecular target: Thyrotropin receptor (Homo sapiens) (UniProt P16473); test: qHTS assay to identify small molecule agonists of the thyroid stimulating hormone receptor (TSHR) signaling pathway (AID 1224843; calls by dose curve; note: nearly all actives have a fitted effect of over 45% in size)
Procedure, shortened: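 TSHR-HEK293 cells in agonist mode, 30 min room-temperature step, then cAMP measured by competitive HTRF (cAMP-d2 with anti-cAMP cryptate) after 1 h at room temperature. Tested at 15 concentrations in triplicate.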

[11] = molecular target: Nuclear receptor subfamily 1 group I member 3 (Homo sapiens) (UniProt Q14994); test: qHTS assay to identify small molecule antagonists of the constitutive androstane receptor (CAR) signaling pathway (AID 1224838);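 note: HepG2 cells stably expressing hCAR with CYP2B6 luciferase reporter stimulated by CITCO; nearly all actives have a fitted effect of over 40% in size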
Procedure, shortened: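 Cell line: HepG2 double-stable for hCAR and CYP2B6-2.2kb reporter. Agonist: CITCO, 50 nM final. Compounds: 15 concentrations, 24 h, 37 C. Detection: ONE-Glo luminescence.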

[12] = molecular target: Nuclear receptor subfamily 1 group I member 3 (Homo sapiens) (UniProt Q14994); test: qHTS assay to identify small molecule agonists of the constitutive androstane receptor (CAR) signaling pathway (AID 1224839); note: nearly all actives have a fitted effect of over 15% in size; note: potency is the fitted concentration of half-maximal effect;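 for activation: HepG2 cells stably carrying human CAR and a CYP2B6 luciferase reporter; series mostly up to about 92 µM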
Procedure, shortened: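 Cells were plated and incubated 4 hrs, then dosed with compounds at 15 concentrations. PK11195 was added to 0.75 uM final. After 24 hrs at 37 C, luciferase luminescence was measured.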

[13] = qHTS assay to identify small molecule antagonists of the estrogen related receptor signaling pathway with the pleiotropic PPARgamma coactivator (PGC) from Tox21 10K library (AID 1224841; call rule not given here; note: series mostly up to about 92 µM; actives are mostly falling curves and most rising ones were filed inactive; nearly all actives have a fitted effect of over 50% in size)
Procedure, shortened: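 qHTS antagonist format: PGC/ERR cells, 2k/well, compound in DMSO by pin transfer after 6 h attachment, 18 h treatment at 37 C, One-Glo luminescence read at 30 min.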

[14] = qHTS assay to identify small molecule agonists of the estrogen related receptor signaling pathway with the pleiotropic PPARgamma coactivator (PGC) from Tox21 10K library (AID 1224842); note: nearly all actives have a fitted effect of over 15% in size; note: potency is the fitted concentration of half-maximal effect
Procedure, shortened: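 PGC/ERR reporter cell line, 2,000 cells per well, incubated 6 h at 37 C before 23 nL compound in DMSO was added. After 18 h at 37 C, One-Glo luminescence read following 30 min at room temperature.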
% is set by controls: 0 for no effect and ±100 for the full control effect.

Luciferin 4-monooxygenase (Photinus pyralis), sequence (P08659 whole entry, looked up): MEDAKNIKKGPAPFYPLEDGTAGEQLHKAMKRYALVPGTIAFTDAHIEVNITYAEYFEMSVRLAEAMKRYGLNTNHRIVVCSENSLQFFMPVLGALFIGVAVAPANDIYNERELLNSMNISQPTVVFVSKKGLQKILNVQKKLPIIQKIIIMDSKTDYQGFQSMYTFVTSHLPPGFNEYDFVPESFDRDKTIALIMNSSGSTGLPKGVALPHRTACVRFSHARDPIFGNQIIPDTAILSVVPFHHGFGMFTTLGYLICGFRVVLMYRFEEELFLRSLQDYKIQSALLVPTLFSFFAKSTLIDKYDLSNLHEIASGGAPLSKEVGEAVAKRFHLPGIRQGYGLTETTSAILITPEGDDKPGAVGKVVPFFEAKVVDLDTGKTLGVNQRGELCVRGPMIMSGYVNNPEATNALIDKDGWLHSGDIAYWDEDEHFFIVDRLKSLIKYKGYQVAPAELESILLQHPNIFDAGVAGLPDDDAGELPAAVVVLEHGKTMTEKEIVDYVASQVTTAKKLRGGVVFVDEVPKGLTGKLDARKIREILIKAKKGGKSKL
Thyrotropin receptor (Homo sapiens), sequence (P16473 whole entry, looked up): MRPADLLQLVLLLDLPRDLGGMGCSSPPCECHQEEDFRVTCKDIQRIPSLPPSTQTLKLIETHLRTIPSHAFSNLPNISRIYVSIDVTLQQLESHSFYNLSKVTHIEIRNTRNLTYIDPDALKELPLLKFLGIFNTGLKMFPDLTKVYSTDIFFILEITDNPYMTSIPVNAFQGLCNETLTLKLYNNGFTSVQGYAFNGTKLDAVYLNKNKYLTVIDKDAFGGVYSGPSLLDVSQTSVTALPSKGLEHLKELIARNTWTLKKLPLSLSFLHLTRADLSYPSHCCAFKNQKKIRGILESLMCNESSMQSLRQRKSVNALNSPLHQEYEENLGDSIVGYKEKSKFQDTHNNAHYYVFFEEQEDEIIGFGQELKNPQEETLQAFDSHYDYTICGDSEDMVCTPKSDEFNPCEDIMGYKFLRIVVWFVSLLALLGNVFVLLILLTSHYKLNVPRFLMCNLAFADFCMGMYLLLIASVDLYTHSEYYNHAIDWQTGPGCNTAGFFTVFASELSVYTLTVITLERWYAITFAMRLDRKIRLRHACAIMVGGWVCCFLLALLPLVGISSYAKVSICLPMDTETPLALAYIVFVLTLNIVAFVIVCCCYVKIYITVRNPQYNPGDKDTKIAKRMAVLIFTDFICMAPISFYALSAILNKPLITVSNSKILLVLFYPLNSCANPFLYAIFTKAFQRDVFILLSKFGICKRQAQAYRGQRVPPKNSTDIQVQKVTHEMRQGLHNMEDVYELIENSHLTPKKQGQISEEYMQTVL
Nuclear receptor subfamily 1 group I member 3 (Homo sapiens), sequence (Q14994 whole entry, looked up): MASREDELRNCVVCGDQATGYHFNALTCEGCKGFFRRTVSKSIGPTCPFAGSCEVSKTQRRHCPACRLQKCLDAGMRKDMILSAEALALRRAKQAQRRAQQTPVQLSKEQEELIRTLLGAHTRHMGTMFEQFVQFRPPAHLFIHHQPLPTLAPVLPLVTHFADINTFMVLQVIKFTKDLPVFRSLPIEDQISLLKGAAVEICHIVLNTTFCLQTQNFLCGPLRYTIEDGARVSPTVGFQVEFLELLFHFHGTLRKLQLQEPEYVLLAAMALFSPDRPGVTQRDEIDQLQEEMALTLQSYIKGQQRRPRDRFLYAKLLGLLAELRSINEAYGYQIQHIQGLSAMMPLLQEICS

NC1CCN(c2nc3c(cc2F)c(=O)c(C(=O)O)cn3-c2ccc(F)cc2F)C1 (stereo not given)
inactive: Potency [1] | Potency [2] | Potency [3] | Potency [4] | Potency [5] | Potency [6] | Potency [7] | Potency [8] | Potency [9] | Potency [10]

CCOc1ccc2[nH]cc(C(=O)NCc3ccccc3)c(=O)c2n1
inactive: Potency [1] | Potency [2] | Potency [3] | Potency [4] | Potency [6] | Potency [7] | Potency [8] | Potency [11] | Potency [9] | Potency [10]

Cn1c(=O)c2c(ncn2CC(O)CO)n(C)c1=O (stereo not given)
inactive: Potency [1] | Potency [2] | Potency [3] | Potency [4] | Potency [6] | Potency [7] | Potency [12] | Potency [9] | Potency [13] | Potency [14] | Potency [10]

O=C(CCN1CCN2CCCC2C1)N1c2ccccc2Sc2ccc(Cl)cc21 (stereo not given)
inactive: activity change, negative = cytotoxicity [1] -22.2% [at 15.8 µM] | activity change, negative = cytotoxicity [2] -0.0558% [at 19 µM] | activity, negative = inhibition [3] -11.3% [at 19 µM] | Potency [4] | activity change, negative = inhibition [6] -1.42% [at 23.6 µM] | viability change, negative = cytotoxic [7] -17% [at 19 µM] | activity change, negative = cytotoxicity [8] -18.2% [at 19 µM] | viability change, negative = cytotoxic [9] -1.3% [at 19 µM] | activity, negative = inhibition [13] -25.1% [at 19 µM] | activation [14] -6.92% [at 19 µM] | activation [10] -2.43% [at 19 µM]

CC(C)(C)c1cc(CO)cc(C(C)(C)C)c1O
active: Potency [12] 24.8 µM
inactive: Potency [1] | Potency [2] | Potency [3] | Potency [4] | Potency [6] | Potency [7] | Potency [11] | Potency [9] | Potency [14] | Potency [10]

CC(C)c1cccc(C(C)C)c1NC(=O)NS(=O)(=O)c1cc(C(C)(C)O)co1
inactive: Potency [1] | Potency [2] | Potency [3] | Potency [4] | Potency [5] | Potency [6] | Potency [7] | Potency [9] | Potency [10]

CC1=CC(=O)/C(=C(/C)O)C(=O)O1
inactive: Potency [1] | Potency [2] | Potency [3] | Potency [4] | Potency [6] | Potency [7] | Potency [8] | Potency [11] | Potency [12] | Potency [9] | Potency [10]

CC(C(=O)O)c1ccc(-c2ccccc2)c(F)c1 (stereo not given)
inactive: Potency [1] | Potency [2] | Potency [3] | Potency [4] | Potency [5] | Potency [7] | Potency [8] | Potency [12] | Potency [9]

O=C(O)c1cccc(N(Cc2cccnc2)c2ccc(OC(F)F)c(OC(F)F)c2)c1
inactive: Potency [1] | Potency [2] | Potency [3] | Potency [4] | Potency [6] | Potency [7] | Potency [12] | Potency [9] | Potency [13] | Potency [14]

O=C(O)Cc1cc(I)c(Oc2ccc(O)c(I)c2)c(I)c1
inactive: Potency [1] | Potency [2] | Potency [3] | Potency [4] | Potency [5] | Potency [7] | Potency [8] | Potency [11] | Potency [9] | Potency [14] | Potency [10]

CC(C)(Oc1ccc(Cl)cc1)C(=O)OCCCOC(=O)C(C)(C)Oc1ccc(Cl)cc1
inactive: Potency [1] | Potency [2] | Potency [3] | Potency [4] | Potency [6] | Potency [7] | Potency [8] | Potency [9]

CN1CCN(C2=Nc3ccccc3Sc3ccc(Cl)cc32)CC1
inactive: Potency [1] | Potency [2] | Potency [3] | Potency [4] | Potency [7] | Potency [8] | Potency [11] | Potency [12] | Potency [9] | Potency [13] | Potency [14] | Potency [10]

COc1ccc(C(C)=O)cc1
inactive: Potency [1] | Potency [2] | Potency [3] | Potency [4] | Potency [6] | Potency [7] | Potency [8] | Potency [11] | Potency [12] | Potency [9]

COCCOCCOCCOCCOC
inactive: Potency [1] | Potency [2] | Potency [3] | Potency [4] | Potency [6] | Potency [7] | Potency [8] | Potency [9] | Potency [10]

O=C(O)C(c1ccc(Cl)cc1)c1ccc(Cl)cc1
inactive: Potency [1] | Potency [2] | Potency [3] | Potency [4] | Potency [5] | Potency [6] | Potency [7] | Potency [12] | Potency [9] | Potency [13] | Potency [14] | Potency [10]

CC(=O)N(O)CCCCCNC(=O)CCC(=O)N(O)CCCCCNC(=O)CCC(=O)N(O)CCCCCN
inactive: Potency [1] | Potency [2] | Potency [3] | Potency [4] | Potency [6] | Potency [7] | Potency [8] | Potency [9] | Potency [14] | Potency [10]

O=C1Nc2cc(Cl)ccc2Oc2ccccc21
inactive: Potency [1] | Potency [2] | Potency [3] | Potency [4] | Potency [6] | Potency [7] | Potency [8] | Potency [11] | Potency [9] | Potency [10]

CCCCCCCCCCCCCCCBr
inactive: Potency [1] | Potency [2] | Potency [3] | Potency [4] | Potency [5] | Potency [6] | Potency [7] | Potency [8] | Potency [10]

O=C(NS(=O)(=O)/C=C/c1cccs1)c1ccc(F)cc1Br
inactive: Potency [1] | Potency [2] | Potency [3] | Potency [4] | Potency [5] | Potency [6] | Potency [7] | Potency [11] | Potency [12] | Potency [9]

NC(=S)N/N=C/c1cccnc1
inactive: Potency [1] | Potency [2] | Potency [3] | Potency [4] | Potency [6] | Potency [7] | Potency [8] | Potency [11] | Potency [12] | Potency [9] | Potency [13]

O=C(O)c1cn(C2CC2)c2cc(Cl)c(F)cc2c1=O
inactive: Potency [1] | Potency [2] | Potency [3] | Potency [4] | Potency [5] | Potency [6] | Potency [7] | Potency [12] | Potency [9] | Potency [10]

CC(=O)O[C@@H]1C(=O)O[C@@H]2[C@H]1OC(=O)[C@@H]2OC(C)=O
inactive: Potency [1] | Potency [2] | Potency [3] | Potency [4] | Potency [5] | Potency [6] | Potency [7] | Potency [8] | Potency [9] | Potency [10]

CCCCCOC(=O)c1ccc(O)cc1
inactive: Potency [1] | Potency [2] | Potency [3] | Potency [7] | Potency [11] | Potency [13] | Potency [10]
active: Potency [4] 1.23 µM | Potency [6] 36 µM | Potency [12] 55.1 µM | Potency [14] 27.6 µM

From PubChem BioAssay (Tox21)
